Data as given in PubChem BioAssay.
Activity calls are given as the source filed them.

Experiments:
[1] = compound effects on lung adenocarcinoma cell viability – A549, calcein-AM fluorescence, 48 h, basal, profiling panel (AID 1162); conditions: higher = more signal
[2] = compound effects on differentiated 3T3-L1 adipocyte viability – cell-based, 3T3-L1 adipocytes, calcein-AM fluorescence, 48 h, basal, profiling panel (AID 1163); conditions: 3T3-L1 adipocytes viability, higher = more signal
[3] = compound effects on hepatocellular carcinoma cell viability – HepG2, calcein-AM fluorescence, 48 h, basal, profiling panel (AID 1164); conditions: higher = more signal
[4] = compound effects on multiple myeloma cell viability – MM1S, calcein-AM fluorescence, 48 h, basal, profiling panel (AID 1165); conditions: higher = more signal
[5] = calcein-AM signal in unstimulated myeloma cells – cell-based, calcein-AM fluorescence, 48 h, PK04 Diversity Set, profiling panel (AID 1166); conditions: RPMI8226 myeloma viability, higher = more signal;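 note: cells grown under basal conditions without added stimulus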
[6] = JC-1 mitochondrial signal, unstimulated HepG2 cells – cell-based, JC-1 fluorescence, 24 h, 100 nL compound, profiling panel (AID 1167); conditions: HepG2 mitochondrial potential, higher = more signal
[7] = JC-1 mitochondrial signal, unstimulated adipocytes – cell-based, JC-1 fluorescence, 3T3-L1 adipocytes, 24 h, 100 nL compound, profiling panel (AID 1168); conditions: JC-1 mitochondrial fluorescence, higher = more signal, called active from +8 up or from −8 down
[8] = JC-1 mitochondrial signal, unstimulated myeloma cells – cell-based, JC-1 fluorescence, RPMI8226, 24 h, 100 nL compound, profiling panel (AID 1169); conditions: JC-1 mitochondrial potential fluorescence, higher = more signal
[9] = JC-1 mitochondrial signal, unstimulated MM1S myeloma – cell-based, JC-1 fluorescence, 24 h, 100 nL compound, profiling panel (AID 1170); conditions: MM1S mitochondrial potential, higher = more signal
[10] = resazurin metabolic signal in A549 cells – cell-based, resazurin fluorescence, 24 h, PK04 Diversity Set, profiling panel (AID 1171); conditions: A549 viability, higher = more signal, called active from +8 up or from −8 down
Note: test concentration not given here.

SMILES	z-score [1]	z-score [2]	z-score [3]	z-score [4]	z-score [5]	z-score [6]	z-score [7]	z-score [8]	z-score [9]	z-score [10]
O=C(O)[C@H](Cc1ccccc1)n1cc(C2(O)CCCCC2)nn1	-0.53	-1.54	0.105	-0.364	-0.361	-1.14	-0.569 (inactive)	0.791	-0.417	0.0465 (inactive)
NC(=O)N1C(=O)C2C(C1=O)C1C=C(CCCO)C2C(c2ccc(CN3CCCC3)cc2)N1Cc1sc2ccccc2c1Cl (stereo not given)	-0.142	-0.501	-0.389	-2.67	0.0222	0.916	-0.753 (inactive)	0.0845	0.423	-0.301 (inactive)
C[N+](C)(C)CCCCNC(=O)[C@H]1C[C@H]2C(=O)N[C@@H](Cc3ccccc3)C(=O)N2[C@H]1c1cccc(OCCO)c1	-0.52	-0.878	-0.097	0.135	-0.748	-0.559	-0.318 (inactive)	0.0888	-0.4	-0.967 (inactive)
C=CCOC(=O)[C@H]1[C@@H]2C(=O)O[C@@H](c3ccccc3)[C@@H](c3ccccc3)N2[C@@H](c2ccc(OCCOC(=O)[C@H]3C[C@H]4C(=O)N[C@@H](CC(C)C)C(=O)N4[C@H]3c3ccc(O)cc3)cc2)[C@]12C(=O)Nc1ccccc12	0.0118	-0.382	0.414	0.178	0.34	-1.78	1.05 (inactive)	-0.485	-1.19	1.96 (inactive)
NC(=O)N1C(=O)C2C(C1=O)C1C=C(CCCO)C2C(c2ccc(CN3CCCC3)cc2)N1Cc1cc2c(cc1Br)OCO2 (stereo not given)	-1.05	0.201	-0.623	-0.0321	0.124	-0.595	-0.472 (inactive)	0.159	0.322	-0.855 (inactive)
COCCOC(=O)N1C(=O)[C@@]2(c3cc(C#CCCO)ccc31)[C@H](c1ccccc1OCCO)N1[C@H](c3ccccc3)[C@H](c3ccccc3)OC(=O)[C@H]1[C@@H]2C(N)=O	0.49	1.8	-0.112	-1.49	-4.2	0.446	1 (inactive)	-1.22	-1.12	-0.0131 (inactive)
COCCOC(=O)N1C(=O)[C@@]2(c3cc(C#CCC(C(=O)OC)C(=O)OC)ccc31)[C@H](c1ccc(O)cc1)N1[C@H](c3ccccc3)[C@H](c3ccccc3)OC(=O)[C@H]1[C@@H]2C(=O)Nc1nc2ccccc2s1	-0.451	0.982	-0.0867	0.121	-0.6	-1.18	-1.98 (inactive)	-0.164	0.0358	0.066 (inactive)
C=CCNC(=O)[C@H]1[C@@H]2C(=O)O[C@@H](c3ccccc3)[C@@H](c3ccccc3)N2[C@@H](c2ccc(OCCO)cc2)[C@]12C(=O)Nc1ccc(C#CC3(O)CCCCCC3)cc12	1.17	1.36	-0.0346	-2.27	-1.41	-1.57	0.43 (inactive)	-0.819	-0.535	1.31 (inactive)
CC(C)=CCCC(C)=CC(O)C1C=CC2C(=O)NC(=O)C2N1Nc1ccccn1 (stereo not given)	0.531	-0.446	1.29	0.617	0.586	-0.23	-0.503 (inactive)	0.333	0.0809	-1.39 (inactive)
CCCCC(O)C1C=CC2C(=O)N(c3ccccc3)C(=O)C2N1Nc1ccccc1 (stereo not given)	0.645	-1.91	-0.371	0.225	-0.374	-1.43	0.466 (inactive)	-0.241	0.0498	0.134 (inactive)
C[C@@H]1ON(c2ccccc2)[C@H](c2ccccc2)[C@H]1C(=O)O	-0.0985	0.375	-0.374	-0.655	0.0402	-0.246	-0.212 (inactive)	-0.0601	-0.599	-0.236 (inactive)
OCCCC1=CC(c2ccc(CN3CCCC3)cc2)N(Cc2cccc(OC(F)(F)F)c2)CC1 (stereo not given)	-4.68	-0.267	-4.99	-3.3	-3.83	-0.125	0.367 (inactive)	-0.739	-2.38	0.194 (inactive)
CN1C(=O)C2C(C3CC3)C=C3CN(Cc4cccc(Cl)c4)[C@@H]([C@@H](O)Cc4ccccc4)C3C2C1=O (stereo not given in full)	1.19	0.638	0.506	-1.81	-2.67	1.24	-0.424 (inactive)	-0.426	-0.939	0.43 (inactive)
O=C1[C@@H]2[C@@H](CC(COc3ccccc3)=C([C@H](O)CCc3ccccc3)[C@@H]2CO)C(=O)N1Cc1ccccc1	-0.137	-0.331	-1.32	-3.23	-3.48	0.325	-0.0321 (inactive)	-1.04	-1.33	-0.833 (inactive)
CCCNC(=O)[C@@]1(Sc2ccc(C)cc2)CC(=O)N(Cc2ccccc2Cl)[C@@H]1c1ccc(CO)cc1I	1.43	-0.139	1.01	-1.9	-1.67	0.377	0.667 (inactive)	-0.547	-1.87	0.204 (inactive)
C=C(CCCC)/C(=C/C[C@@H](OC(C)=O)c1ccc(CO)o1)c1cnc2ccccc2c1	0.159	1.04	-0.042	-1.56	-1.52	-0.462	-0.583 (inactive)	-0.133	-1.12	-1.29 (inactive)
C=CCC(OC(C)=O)[C@@H]1[C@@H](N(Cc2ccc(-c3ccccc3)cc2)C(=O)c2cccc3ccccc23)c2cc(OCCCO)ccc2N1C(=O)Cc1ccc(OC)cc1 (stereo not given in full)	-0.0276	0.725	-0.518	-0.536	-0.682	1.57	-1.63 (inactive)	0.78	0.401	-0.399 (inactive)
COCCOC(=O)N1C(=O)[C@@]2(c3cc(C#CC4(O)CCCCCC4)ccc31)[C@H](c1ccc(O)cc1)N1[C@H](c3ccccc3)[C@H](c3ccccc3)OC(=O)[C@H]1[C@@H]2C(=O)N1CCCCCCC1	0.717	-0.854	0.98	-0.615	-1.83	-0.442	-0.943 (inactive)	-1.01	0.0446	-0.178 (inactive)
CCOc1cc(C(O)C2C=CC3C(=O)N(c4ccccc4)C(=O)C3N2Nc2ccccc2F)ccc1O (stereo not given)	0.0113	0.521	0.294	-0.495	-0.18	-1.58	-0.945 (inactive)	-0.853	0.699	-0.928 (inactive)
COC(=O)[C@@]1(Cc2ccccc2)N=C(c2ccc(OCCCO)cc2)O[C@H]1c1ccccc1CN=[N+]=[N-]	-2.95	-0.565	-5.45	-3.55	-3.96	-2.16	1.22 (inactive)	-1.13	-2.9	-5.77 (inactive)
CC(C)(C)N1CC=CC23O[C@@H]4C=CCCOC(=O)C4[C@H]2C(=O)N(CCCCCCO)[C@@H]3C1=O (stereo not given in full)	0.0905	-2.98	0.952	1.35	0.229	0.212	-0.501 (inactive)	-0.0402	-0.516	-0.523 (inactive)
C=CCC(OC(C)=O)[C@@H]1[C@@H](N(Cc2cccc3ccccc23)C(=O)Cc2ccc(OC)cc2)c2cc(OCCCO)ccc2N1C(=O)c1ccc2ccccc2c1 (stereo not given in full)	1.19	2.02	0.692	0.357	1.19	2.55	0.443 (inactive)	0.066	0.433	0.445 (inactive)
CC1CC/C=C\[C@H]2OC34C=CCN(c5ccc(Cl)cc5)C(=O)[C@H]3N(CCCCCCO)C(=O)[C@]4(C)C2C(=O)O1 (stereo not given in full)	0.943	-3.94	0.606	1.88	-0.368	0.232	0.115 (inactive)	1.03	-0.439	0.523 (inactive)
C=CCN1Cc2ccccc2[C@H]2OC(c3ccc(OCCCO)cc3)=N[C@@]2(CCS(=O)(=O)c2ccccc2)C1=O	0.0622	0.413	-0.37	-1.56	-0.209	-0.971	-0.509 (inactive)	-0.798	-0.0644	0.0687 (inactive)
C=C1C(=O)C=C2CN(C(=O)c3ccccc3)[C@@](Cc3ccc(OC)cc3)(C(=O)OC)[C@@H]12	-1.92	-0.033	-1.62	-1.73	-4.68	0.971	-1.02 (inactive)	-0.908	-1.74	-0.701 (inactive)
O=C(NC1CC1)[C@@H]1c2ccccc2C(=O)N(Cc2cc(C(F)(F)F)cc(C(F)(F)F)c2)[C@H]1c1ccc(CO)cc1	1.68	1.61	0.289	0.538	-1.32	0.693	-0.439 (inactive)	0.801	-0.687	0.307 (inactive)
[N-]=[N+]=Nc1ccccc1[C@H]1OC(c2ccc(OCCCO)cc2)=N[C@@]1(Cc1ccccc1)C(=O)NCC(O)CO (stereo not given in full)	-0.761	0.405	-0.629	-1.5	-2.2	0.854	0.291 (inactive)	-0.925	-1	-0.949 (inactive)
COc1ccc(C(=O)Nc2cccc(CN3C(=O)[C@]4(O[C@H](CC(=O)N5Cc6ccccc6C[C@H]5CO)[C@@H]([Si](C)(C)c5ccc(OC)cc5)[C@@H]4C)c4ccccc43)c2)cc1	-0.969	1.3	-1.05	-0.253	-2.56	0.729	-0.458 (inactive)	-0.93	-0.313	-1.31 (inactive)
